Results on two compounds are retold here after PubChem BioAssay AID492949 (National Center for Advancing Translational Sciences (NCATS), 2010).

Inconclusive results are not listed. A call without a number means that no potency is given here. The source made the active and inactive calls. Calls follow the shape of the dose curve; as a rule, active = well fitted activation curve with a large enough effect; inconclusive = small, poorly fitted or top-dose-only effect; inactive = no such curve, though single readings can be large or run the other way.

This test has as its target Relaxin receptor 1 (Homo sapiens) (UniProt Q9HBX9). Description: qHTS Assay for Agonists of the Relaxin Receptor RXFP1: THP1 Hit Validation. Also: nearly all actives have a fitted effect of over 60% in size. From the text: The relaxin hormone is involved in the variety of biological functions in normal tissues and diseases. The role of relaxin is well-established in female reproduction and parturition, mammary gland and endometrial development, maintenance of myometrial quiescence during pregnancy. Relaxin signaling through its G protein-coupled receptor (GPCR) RXFP1 results in ECM remodeling through regulation of collagen deposition, cell invasiveness, proliferation and overall tissue homeostasis. […] Recombinant human relaxin (rhRlx) is currently being tested in clinical trials as a protective agent in congestive heart failure, in treating severe preeclampsia, and as an anti-fibrotic agent in systemic sclerosis.
Upon relaxin binding RXFP1 activation leads to the activation of adenylate cyclase (AC) via Gs. cAMP will activate PKA, which phosphorylates many signaling proteins. Thus, detection of cAMP increase is an easy and reliable indication of relaxin receptor activation. […] RXFP1 activation was assayed by changes in cAMP levels as detected with a time-resolved fluorescence energy transfer (TR-FRET) cAMP detection kit. […]
This is a cell-based assay for cAMP second messenger response to screen for agonists of the RXFP1 receptor. […] The cells were lysed and the cAMP levels were measured with a TR-FRET cAMP kit. […] The EC50 values were determined from concentration-response data modeled with the standard Hill equation […]
Background: In qHTS, concentration-response curves come from the screen itself.
Potency is read from the fitted curve at half-maximal effect.

Relaxin receptor 1 (Homo sapiens), sequence (Q9HBX9 whole entry, looked up): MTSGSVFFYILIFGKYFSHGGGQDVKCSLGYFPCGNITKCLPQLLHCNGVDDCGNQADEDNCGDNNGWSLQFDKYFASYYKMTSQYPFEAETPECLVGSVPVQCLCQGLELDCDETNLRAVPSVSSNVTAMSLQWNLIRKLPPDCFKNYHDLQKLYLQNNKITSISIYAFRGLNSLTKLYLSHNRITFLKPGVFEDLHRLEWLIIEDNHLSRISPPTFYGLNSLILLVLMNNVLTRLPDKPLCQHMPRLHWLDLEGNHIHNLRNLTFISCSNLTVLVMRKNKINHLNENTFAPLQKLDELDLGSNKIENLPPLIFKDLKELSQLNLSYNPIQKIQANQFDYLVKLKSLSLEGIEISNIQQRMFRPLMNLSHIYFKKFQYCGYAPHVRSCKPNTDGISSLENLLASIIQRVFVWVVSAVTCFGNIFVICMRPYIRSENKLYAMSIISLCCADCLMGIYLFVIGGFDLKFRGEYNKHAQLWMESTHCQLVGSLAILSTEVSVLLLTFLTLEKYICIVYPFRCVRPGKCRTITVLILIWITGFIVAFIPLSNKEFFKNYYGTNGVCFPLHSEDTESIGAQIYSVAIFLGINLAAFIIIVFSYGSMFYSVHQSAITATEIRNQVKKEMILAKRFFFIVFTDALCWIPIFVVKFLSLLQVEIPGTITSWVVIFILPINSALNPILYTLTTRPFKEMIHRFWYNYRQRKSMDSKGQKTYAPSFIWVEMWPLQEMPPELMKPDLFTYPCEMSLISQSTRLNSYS

Consider `O=c1[nH]c(O)c(N=Nc2ccc([N+](=O)[O-])cc2)c(=O)[nH]1`, for which the Potency is 11 µM (active).
As to `CCC(Oc1cc(Cl)ccc1Cl)C(=O)N1CCC2(CC1)OCCO2` (configuration not stated), the Potency result was “inactive”.
